In PubChem BioAssay (EPA / NIEHS):
Where a structure was tested more than once in an assay, its records may differ in their call. Active and inactive are the calls of the source. How the source made its calls: active means hit-call score of the fitted dose curve at least 0.9, where 1 is the maximum; inactive means score below 0.9.

Read-out: Peroxisomal acyl-coenzyme A oxidase 1 (ACOX1) gene, ACOX1 (gene 51)
Assay: LTEA_HepaRG_ACOX1: Life Technologies and Expression Analysis (LTEA) Assay for Peroxisomal acyl-coenzyme A oxidase 1 (ACOX1) gene using HepaRG (AID 2283467)
Conditions: mRNA level, 48 h; actives raise or lower the signal
Protocol: LTEA_HepaRG is a cell based, multiplexed-readout assay that uses HepaRG, a human liver cell line, with measurements taken at 48 hours after chemical dosing on a 96-well plate.LTEA_HepaRG_ACOX1 is one of 102 assay component(s) measured in the LTEA HepaRG cell culture assay. It is a marker of Steatosis.Data from the assay component LTEA_HepaRG_ACOX1 was analyzed into 1 endpoint. This assay endpoint, LTEA_HepaRG_ACOX1, was analyzed with bidirectional fitting relative to DMSO as the negative control and baseline of activity. Using a type of inducible reporter, measures of mRNA induction for gain or loss-of-signal activity can be used to understand regulation of transcription factor activity. To generalize the intended target to other relatable targets, this assay endpoint is annotated to the oxidase intended target family, where the subfamily is steatosis.
A total of 1060 chemcials from the ToxCast library were tested in eight-point concentration-response experiments. Cell culture and cytotoxicity assays were conducted at Thermo Fisher Scientific's Custom Services facility (Madison, WI). A single lot of human HepaRG cells (Thermo Fisher Scientific, Frederick, MD) was used for the cell culture experiments. 96-well format collagen type I coated plates of human HepaRG cells were prepared using established methods. Briefly, cryopreserved HepaRG cells were thawed, plated at a density of approximately 100,000 cells/well in HepaRG Thaw, Plate, and General Purpose media (HPRG770, Thermo Fisher Scientific), and incubated for 48 hours. 0.5% DMSO was selected as vehicle control to balance the requisite need of DMSO in HepaRG cultures to maintain differentiation (for example, baseline metabolism, proportions of hepatocytes vs. cholangiocytes), while enabling further hepatic receptor pathway activation (for example, PXR and CAR) in response to chemical exposure. 48 hours after plating, the culture medium was replaced with HepaRG Serum-Free Incudtion Media. Cells were exposed to each test chemical in duplicate and maintained in CO2 incubators for another 48 hours. Chemical plates were thawed to room temperature and 200x concentrations of treatment groups were prepared. 8-point conentration-reponse curves were made with the highest exposure at 100 uM, followed by half-log dilutions, all in 0.5% DMSO. Each test plate contained variouse controls, induction positive controls (1mM phenobarbital), cytotoxicity positive controls ([…] aflatoxin B1), vehicle controls (0.5% DMSO), and total lysis controls (0.5% DMSO). Cell morphology images were taken using an Essen IncuCyte FLR automated microscope, with six 96-well plates imaged in about 24 minutes. Images were captured and exported and JPEG files. Spent culture media was transfered to black-well plates for the LDH assay, and remaining media was sorted at -80 C for later use. Cells were treated with RLT buffer and frozen until shipped for gene expression analysis. Total RNA was isolated from the cell suspension in 75 uL of Buffer RLT (Qiagen, Germantown, MD 20874) by Quintiles/Expression Analysis (Durham, NC) using a custom isolation procedure. Total RNA from each plate well was transferred to a preamplification plate. Fluidigm's 96.96 Dynamic ArrayTM (Fluidigm, Amsterdam, the Netherlands) technology was used for gene expression analyses by quantitative reverse transcription polymerase chain reaction (qRT-PCR, performed by Quintiles/Expression Analysis, Durham, NC)89. Standard TaqManTM Assays (Applied Biosystems/ThermoFisher Scientific, Foster City, CA) were used to assess the expression of 93 genes selected based on their selectivity and sensitivity to important hepatic receptors known to be modulated by environmental chemicals; importance in human hepatocyte functionality; and hepatotoxicity. […]

SMILES | outcome | AC50
CCNc1nc(N)nc(Cl)n1 | inactive | 
CCN(Cc1c(F)cccc1Cl)c1c([N+](=O)[O-])cc(C(F)(F)F)cc1[N+](=O)[O-] | inactive | 
CCOC(=O)C(C)Oc1ccc(Oc2nc3ccc(Cl)cc3o2)cc1 (stereo not given) | inactive | 
COC(=O)c1ccc(I)cc1S(=O)(=O)NC(=O)Nc1nc(C)nc(OC)n1 | inactive | 
O=C(O)C1(C(=O)Nc2ccc(Cl)cc2Cl)CC1 |  | 81.2 µM (active)
CCOC(=O)NCCOc1ccc(Oc2ccccc2)cc1 | inactive | 
Cc1nn(C)c(Oc2ccccc2)c1C=NOCc1ccc(C(=O)OC(C)(C)C)cc1 |  | 1.74 µM (active)
N#CSCSc1nc2ccccc2s1 | inactive | 
COC(=O)c1ccccc1C(=O)O | inactive | 
CCSC(=O)N(CC(C)C)CC(C)C | inactive | 
C[C@]12CC[C@@H]3c4ccc(O)cc4C[C@@H](CCCCCCCCCS(=O)CCCC(F)(F)C(F)(F)F)[C@H]3[C@@H]1CC[C@@H]2O (stereo not given in full) |  | 21.1 µM (active)
c1ccc(Nc2ccccc2)cc1 | inactive | 
CC(C)(C)[C@@H](O)[C@@H](Cc1ccc(Cl)cc1)n1cncn1 | inactive | 
CCCN(CCC)C(=O)SCC | inactive | 
CSC(=O)c1cccc2nnsc12 | inactive | 
CCCCCOC(=O)COc1cc(N2C(=O)C3=C(CCCC3)C2=O)c(F)cc1Cl | inactive | 
CCCOC(=O)NCCCN(C)C | inactive | 
O=C(Nc1ccc([N+](=O)[O-])cc1Cl)c1cc(Cl)ccc1O |  | 3.17 µM (active)
CCCCC(CC)COC(=O)c1ccccc1C(=O)O (stereo not given) | inactive | 
CCCCC(CC)CN1C(=O)C2C3C=CC(C3)C2C1=O (stereo not given) | inactive | 

SMILES | outcome | AC50
CC(C)CCCCCCc1ccc(O)cc1 | inactive | 
S=C([S-])NCCNC(=S)[S-].[Mn+2] |  | 2.64 µM (active)
O=C(c1ccccc1)C1CCCCC1 | inactive | 
CCCCOC(=O)[C@@H](C)Oc1ccc(Oc2ccc(C(F)(F)F)cn2)cc1 | inactive | 
OB(O)O | inactive | 
CCOC(=O)COc1cc(-n2ncc(C(F)(F)F)c(C)c2=O)c(F)cc1Cl | inactive | 
CCN(CC)C(=O)c1cccc(C)c1 | inactive | 
Oc1ccc(C(c2ccc(O)cc2)C(Cl)(Cl)Cl)cc1 |  | 85.5 µM (active)
CC(C)(c1ccc(O)cc1)c1ccc(O)cc1 | inactive | 0.199 µM (active)
CCCN(CCC)c1c([N+](=O)[O-])cc(C(F)(F)F)c(N)c1[N+](=O)[O-] | inactive | 
CN(C)C(=O)Nc1ccc(Cl)c(Cl)c1 | inactive | 
COCCO | inactive | 
CC(=O)[C@H]1CC[C@H]2[C@@H]3CCC4=CC(=O)CC[C@]4(C)[C@H]3CC[C@]12C |  | 75.8 µM (active)
CCCCOC(=O)C(C)Oc1ccc(Oc2ccc(C(F)(F)F)cn2)cc1 (stereo not given) | inactive | 
O=C(c1ccc(O)cc1O)c1ccc(O)cc1O | inactive | 
CCCCOCCOCCOCc1cc2c(cc1CCC)OCO2 | inactive | 
C[C@]12C[C@H](O)[C@H]3[C@@H](CCC4=CC(=O)CC[C@@]43C)[C@@H]1CC[C@@H]2C(=O)CO | inactive | 
C=CCOC(Cn1ccnc1)c1ccc(Cl)cc1Cl (stereo not given) |  | 45 µM (active)
COC(=O)CSc1cc(N=c2sc(=O)n3n2CCCC3)c(F)cc1Cl | inactive | 
